# The full data set covers some 8,800 targets. This sample favours those with a hit. About 0.5% of all pairs of compound and target were hits. Unmarked numbers belong to inactive results.
# Tests used:
# Assay in all cases: log2 fold change, soluble protein after heating vs DMSO (PISA); higher = thermal stabilisation; K562 lysate, 10 uM; active = over 0.2 and 3.5 SD of the protein, either way, in both replicates (recomputed)
# [1] = compound: CC(=O)c1cnc2ccc(-c3cc(Cl)c(O)c(Cl)c3)nc2c1N[C@H]1CC[C@H](CN(C)C)CC1
# Outline: (§1)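 Soluble protein was defined as the supernatant remaining after 21,000xg for 90 min, following pooling of heated aliquots and adjustment to 0.5% NP-40 at 4°C. Before that, crude K562 extract at 1 mg/mL protein in PBS pH 7.4 with 1 mM MgCl2 was treated with 10 μM compound for 30 min and heated for 3 min across 48°C-58°C. Quantification used TMTpro 16plex LC-MS/MS with channel sums equalised, and values are log-two fold changes in thermal stability relative to solvent controls from duplicates.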
# [2] = compound: CC1=CC=C(C=C1)SC2=C3C=C(SC3=CN=C2)C(=O)N
# Outline: as §1
# [3] = compound: C/C(=N\NC(=O)C1=CC(=CC=C1)S(=O)(=O)N2CCOCC2)/C3=C(C=CC(=C3)Cl)O
# Outline: as §1
# [4] = compound: C1=CC2=C(C=CC(=C2)/C=C\3/C(=O)NC(=NCC4=CC=CS4)S3)N=C1
# Outline: as §1
# [5] = compound: C1=CC2=NC=CN=C2C=C1/C=C/3\C(=O)NC(=O)S3
# Outline: as §1
# [6] = compound: C1=CC=C2C(=C1)C3=NNC4=CC=CC(=C43)C2=O
# Outline: as §1
# [7] = compound: C1CCN(C1)C(=O)NC2=CC=CC(=C2)NC3=NC=C(C(=N3)NCCC4=CN=CN4)Br
# Outline: as §1
# [8] = compound: C1CN(CCC1(CC2=CC=C(C=C2)Cl)N)C3=NC=NC4=C3C=CN4
# Outline: as §1
# ibrutinib = compound: C=CC(=O)N1CCC[C@@H](n2nc(-c3ccc(Oc4ccccc4)cc3)c3c(N)ncnc32)C1 [ibrutinib]
# Outline: as §1
# [9] = compound: CC1=C(C2=C(C=C1)C(=O)C3=CC=CC=C3N2CCCN)C
# Outline: as §1
# [10] = compound: CC1=C(C=C(C=C1)NC(=O)C2=CC(=CC=C2)C(C)(C)C#N)NC3=CC4=C(C=C3)N=CN(C4=O)C
# Outline: as §1
# erlotinib = compound: C#Cc1cccc(Nc2ncnc3cc(OCCOC)c(OCCOC)cc23)c1 [erlotinib]
# Outline: as §1
# [11] = compound: C1=CC(=CC=C1C2=NC3=C(N2)C=C(C=C3)C(=O)N)OC4=CC=C(C=C4)Cl
# Outline: as §1
# [12] = compound: CC(C)C1=C2N=C(C=C(N2N=C1)NCC3=CC=CC=C3)NCCCCCCN
# Outline: as §1
# [13] = compound: C1=CC=C(C=C1)C2=NC(=C(N2)C3=CC=NC=C3)C4=CC(=C(C=C4)Cl)O
# Outline: as §1
# IRAK-1-4 Inhibitor I = compound: C1COCCN1CCN2C3=CC=CC=C3N=C2NC(=O)C4=CC(=CC=C4)[N+](=O)[O-] [IRAK-1-4 Inhibitor I]
# Outline: as §1
# ralimetinib = compound: CC(C)(C)Cn1c(N)nc2ccc(-c3[nH]c(C(C)(C)C)nc3-c3ccc(F)cc3)nc21 [ralimetinib]
# Outline: as §1
# [14] = compound: CC(C)(O)CC(=O)NCCn1ccc2ncnc(Nc3ccc(Oc4cccc(C(F)(F)F)c4)c(Cl)c3)c21
# Outline: as §1
# [15] = compound: CC1=C(C=C(C=C1)NC(=O)C2=CC(=CC=C2)N(C)C)NC(=O)C3=CC=C(C=C3)O
# Outline: as §1
# [16] = compound: CC1=C(C(CC(=O)N1)C2=CC=C(C=C2)C(F)(F)F)C(=O)NC3=C(C=C4C(=C3)C=NN4)F
# Outline: as §1
# Sequence of UniProt P52333 (P52333 whole entry, looked up): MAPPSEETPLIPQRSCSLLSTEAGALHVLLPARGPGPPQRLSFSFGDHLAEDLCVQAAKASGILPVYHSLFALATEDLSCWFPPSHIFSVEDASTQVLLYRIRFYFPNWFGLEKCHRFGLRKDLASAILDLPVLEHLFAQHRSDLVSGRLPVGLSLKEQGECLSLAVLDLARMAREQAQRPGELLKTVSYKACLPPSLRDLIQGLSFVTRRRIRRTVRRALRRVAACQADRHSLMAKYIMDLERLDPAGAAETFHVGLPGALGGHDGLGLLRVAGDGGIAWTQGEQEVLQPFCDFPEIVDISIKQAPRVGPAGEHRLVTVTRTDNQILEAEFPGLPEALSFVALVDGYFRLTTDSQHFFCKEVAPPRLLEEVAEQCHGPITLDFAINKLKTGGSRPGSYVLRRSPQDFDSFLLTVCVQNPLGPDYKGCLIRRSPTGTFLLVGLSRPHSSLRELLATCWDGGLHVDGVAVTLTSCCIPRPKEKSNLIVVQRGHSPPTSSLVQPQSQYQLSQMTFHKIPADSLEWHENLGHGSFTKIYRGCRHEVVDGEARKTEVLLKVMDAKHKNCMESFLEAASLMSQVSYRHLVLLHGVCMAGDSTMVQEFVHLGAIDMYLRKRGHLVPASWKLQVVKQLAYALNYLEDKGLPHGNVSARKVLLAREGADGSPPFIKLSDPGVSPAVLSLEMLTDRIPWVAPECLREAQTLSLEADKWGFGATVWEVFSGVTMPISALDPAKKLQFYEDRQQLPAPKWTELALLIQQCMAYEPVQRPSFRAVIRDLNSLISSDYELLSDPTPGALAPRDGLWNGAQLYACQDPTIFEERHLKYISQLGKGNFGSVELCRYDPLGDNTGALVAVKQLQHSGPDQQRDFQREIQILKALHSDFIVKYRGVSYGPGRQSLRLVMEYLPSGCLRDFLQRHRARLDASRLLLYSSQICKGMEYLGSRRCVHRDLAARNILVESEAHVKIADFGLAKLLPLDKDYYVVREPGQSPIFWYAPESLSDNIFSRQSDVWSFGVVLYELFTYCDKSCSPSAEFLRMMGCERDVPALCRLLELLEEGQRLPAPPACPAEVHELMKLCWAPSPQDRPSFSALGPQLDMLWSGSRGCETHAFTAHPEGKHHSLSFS
# Sequence of UniProt Q9H079 (Q9H079 whole entry, looked up): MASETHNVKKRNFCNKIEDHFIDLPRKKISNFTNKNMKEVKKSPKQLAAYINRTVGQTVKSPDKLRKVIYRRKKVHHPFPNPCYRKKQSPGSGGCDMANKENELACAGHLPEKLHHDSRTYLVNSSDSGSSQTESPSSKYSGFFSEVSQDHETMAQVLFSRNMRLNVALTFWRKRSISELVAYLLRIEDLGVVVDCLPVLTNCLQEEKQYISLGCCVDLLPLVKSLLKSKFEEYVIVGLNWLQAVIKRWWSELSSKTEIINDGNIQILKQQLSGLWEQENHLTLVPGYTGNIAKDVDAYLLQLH
# Sequence of UniProt Q9HAV0 (Q9HAV0 whole entry, looked up): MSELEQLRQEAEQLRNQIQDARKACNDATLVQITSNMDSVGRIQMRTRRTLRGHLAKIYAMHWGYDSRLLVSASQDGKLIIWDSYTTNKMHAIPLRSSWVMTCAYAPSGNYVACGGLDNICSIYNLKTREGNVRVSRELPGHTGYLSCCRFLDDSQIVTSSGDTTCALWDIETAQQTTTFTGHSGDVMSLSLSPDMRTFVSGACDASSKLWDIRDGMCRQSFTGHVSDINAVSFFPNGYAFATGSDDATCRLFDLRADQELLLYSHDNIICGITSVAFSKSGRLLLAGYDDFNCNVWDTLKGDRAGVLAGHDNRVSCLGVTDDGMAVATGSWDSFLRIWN
# Sequence of UniProt Q96A47 (Q96A47 whole entry, looked up): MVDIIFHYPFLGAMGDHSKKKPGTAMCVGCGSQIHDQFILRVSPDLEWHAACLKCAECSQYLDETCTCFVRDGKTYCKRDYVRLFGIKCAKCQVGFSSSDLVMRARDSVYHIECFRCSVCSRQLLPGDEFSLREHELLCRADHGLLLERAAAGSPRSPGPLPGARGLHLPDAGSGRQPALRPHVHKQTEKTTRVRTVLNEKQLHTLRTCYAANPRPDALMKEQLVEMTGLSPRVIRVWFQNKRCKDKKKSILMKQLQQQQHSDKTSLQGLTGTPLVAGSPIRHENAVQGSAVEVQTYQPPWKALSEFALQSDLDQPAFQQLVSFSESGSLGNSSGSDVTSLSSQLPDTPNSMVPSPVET
# Sequence of UniProt Q9Y573 (Q9Y573 whole entry, looked up): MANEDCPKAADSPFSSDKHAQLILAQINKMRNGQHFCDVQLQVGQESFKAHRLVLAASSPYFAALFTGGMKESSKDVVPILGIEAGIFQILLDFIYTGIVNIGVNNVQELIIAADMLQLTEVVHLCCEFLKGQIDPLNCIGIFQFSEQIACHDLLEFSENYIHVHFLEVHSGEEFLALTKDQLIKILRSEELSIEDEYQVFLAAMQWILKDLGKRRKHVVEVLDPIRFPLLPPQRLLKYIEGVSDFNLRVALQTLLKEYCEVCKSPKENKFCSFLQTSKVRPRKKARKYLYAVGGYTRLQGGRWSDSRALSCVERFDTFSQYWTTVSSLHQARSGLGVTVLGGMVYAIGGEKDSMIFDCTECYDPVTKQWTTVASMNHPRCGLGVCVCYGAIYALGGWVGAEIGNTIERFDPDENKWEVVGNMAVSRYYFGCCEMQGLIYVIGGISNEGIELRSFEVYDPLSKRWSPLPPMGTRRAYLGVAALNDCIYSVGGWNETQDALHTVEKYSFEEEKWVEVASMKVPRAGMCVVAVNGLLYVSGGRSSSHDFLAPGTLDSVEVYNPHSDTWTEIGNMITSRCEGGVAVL
# Sequence of UniProt Q96EW2 (Q96EW2 whole entry, looked up): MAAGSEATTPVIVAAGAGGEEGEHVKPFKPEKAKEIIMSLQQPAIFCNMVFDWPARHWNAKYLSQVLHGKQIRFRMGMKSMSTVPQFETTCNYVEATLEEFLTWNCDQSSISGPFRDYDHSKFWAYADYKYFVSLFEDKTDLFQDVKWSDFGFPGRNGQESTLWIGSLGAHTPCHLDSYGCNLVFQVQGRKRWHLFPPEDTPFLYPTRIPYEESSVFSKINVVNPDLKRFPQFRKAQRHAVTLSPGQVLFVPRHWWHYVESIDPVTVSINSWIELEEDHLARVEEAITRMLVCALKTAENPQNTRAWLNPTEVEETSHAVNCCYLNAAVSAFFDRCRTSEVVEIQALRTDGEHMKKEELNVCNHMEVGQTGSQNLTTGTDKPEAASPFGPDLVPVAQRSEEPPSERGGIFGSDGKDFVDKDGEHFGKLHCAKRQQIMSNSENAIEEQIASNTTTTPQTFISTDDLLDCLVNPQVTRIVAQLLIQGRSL
# Sequence of UniProt Q9NSC5 (Q9NSC5 whole entry, looked up): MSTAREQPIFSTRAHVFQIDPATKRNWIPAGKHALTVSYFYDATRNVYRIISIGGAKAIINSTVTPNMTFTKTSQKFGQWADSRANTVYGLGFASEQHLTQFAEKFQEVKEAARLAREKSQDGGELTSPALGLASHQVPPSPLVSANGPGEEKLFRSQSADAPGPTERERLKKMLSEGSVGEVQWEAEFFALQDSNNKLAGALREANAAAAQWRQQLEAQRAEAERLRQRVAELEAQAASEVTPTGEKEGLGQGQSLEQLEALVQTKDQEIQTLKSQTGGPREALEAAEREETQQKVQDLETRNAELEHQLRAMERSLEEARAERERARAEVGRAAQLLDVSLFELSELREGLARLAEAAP
# Sequence of UniProt P17096 (P17096 whole entry, looked up): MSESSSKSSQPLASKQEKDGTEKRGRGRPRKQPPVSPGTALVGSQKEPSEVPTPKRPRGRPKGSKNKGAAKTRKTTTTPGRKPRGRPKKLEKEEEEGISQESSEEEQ
# Sequence of UniProt Q9Y287 (Q9Y287 whole entry, looked up): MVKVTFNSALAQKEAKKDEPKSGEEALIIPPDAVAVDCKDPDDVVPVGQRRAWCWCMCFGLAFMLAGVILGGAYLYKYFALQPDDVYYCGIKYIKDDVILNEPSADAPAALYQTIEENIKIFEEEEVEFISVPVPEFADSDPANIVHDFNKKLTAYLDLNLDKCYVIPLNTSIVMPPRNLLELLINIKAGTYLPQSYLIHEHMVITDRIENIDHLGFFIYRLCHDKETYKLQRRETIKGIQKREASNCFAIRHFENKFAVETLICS
# Sequence of UniProt P02724 (P02724 whole entry, looked up): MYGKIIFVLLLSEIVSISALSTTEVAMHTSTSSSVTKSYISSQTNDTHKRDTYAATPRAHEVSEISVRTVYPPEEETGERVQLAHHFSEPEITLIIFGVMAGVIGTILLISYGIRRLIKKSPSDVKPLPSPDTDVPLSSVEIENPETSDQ
# Sequence of UniProt Q9BQQ3 (Q9BQQ3 whole entry, looked up): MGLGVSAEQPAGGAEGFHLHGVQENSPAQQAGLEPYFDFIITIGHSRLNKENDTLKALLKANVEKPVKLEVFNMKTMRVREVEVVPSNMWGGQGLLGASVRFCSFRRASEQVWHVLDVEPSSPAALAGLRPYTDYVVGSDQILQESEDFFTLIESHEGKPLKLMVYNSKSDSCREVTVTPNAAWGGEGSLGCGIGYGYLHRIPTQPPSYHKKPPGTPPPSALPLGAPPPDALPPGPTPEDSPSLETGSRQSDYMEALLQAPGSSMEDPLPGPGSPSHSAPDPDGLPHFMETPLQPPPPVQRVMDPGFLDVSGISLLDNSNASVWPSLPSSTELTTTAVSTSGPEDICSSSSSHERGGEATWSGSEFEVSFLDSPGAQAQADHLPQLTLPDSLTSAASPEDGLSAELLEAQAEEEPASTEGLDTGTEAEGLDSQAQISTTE
Target,log2 fold change [1],log2 fold change [2],log2 fold change [3],log2 fold change [4],log2 fold change [5],log2 fold change [6],log2 fold change [7],log2 fold change [8],log2 fold change (ibrutinib),log2 fold change [9],log2 fold change [10],log2 fold change (erlotinib),log2 fold change [11],log2 fold change [12],log2 fold change [13],log2 fold change (IRAK-1-4 Inhibitor I),log2 fold change (ralimetinib),log2 fold change [14],log2 fold change [15],log2 fold change [16]
IGF2BP2 isoform 6 (UniProt Q9Y6M1),-0.031,-0.016,–,–,–,–,–,–,–,–,–,–,–,–,–,–,–,–,–,–
HNRNPM (UniProt M0QZM1),–,–,0.07,0.044,0.246,0.066,0.046,0.086,0.003,0.121,-0.068,–,–,–,–,–,–,–,–,–
HNRNPUL1 (UniProt M0R247),–,–,–,–,-0.049,–,–,–,-0.045,–,–,-0.046,0.079,0.016,–,–,–,–,–,–
ISL2 (UniProt Q96A47),–,–,–,–,0.032,–,–,–,0.05,-0.003,-0.075,-0.149,0.003,0.019,-0.014,0.016,0.056,-0.089,0.01,–
GNB4 (UniProt Q9HAV0),-0.071,0.202,–,–,-0.049,–,-0.035,-0.005,-0.104,-0.036,0.073,-0.017,0.067,0,-0.057,-0.024,0.009,-0.026,0.084,-0.05
GYPA (UniProt P02724),0.102,-0.034,-0.107,0.061,0.059,0.048,-0.004,0.043,0.318,-0.085,0.018,-0.109,0.13,-0.095,0.023,0.017,-0.052,0.054,-0.037,–
HMGA1 isoform 2 (UniProt P17096),0.053,0.01,–,–,–,–,–,–,–,-0.229,-0.034,0.042,-0.043,-0.029,0.022,0,-0.122,0.088,0.054,0.047
KDM5B isoform 2 (UniProt Q9UGL1),-0.046,-0.098,0.03,-0.021,0.031,-0.074,-0.035,0.099,-0.075,-0.129,-0.016,0.07,0.006,-0.072,0.012,0.011,-0.083,-0.165,-0.095,–
HSPBAP1 (UniProt Q96EW2),0.039,0.084,–,–,-0.079,–,0.002,0.031,-0.008,-0.324,0.002,0.064,-0.098,0.038,-0.072,-0.002,-0.056,-0.095,0.084,-0.214
JAK3 (UniProt P52333),0.056,0.078,0.037,-0.075,-0.041,0.23,–,–,0.076,–,-0.016,–,–,–,–,–,–,–,–,–
HTT (UniProt P42858),–,–,-0.051,0.037,0.032,-0.138,-0.04,-0.05,0.11,-0.032,0.035,0.018,-0.067,-0.032,-0.041,-0.027,0.065,0.008,0.04,0.047
KATNBL1 (UniProt Q9H079),-0.002,-0.025,0.009,0.064,–,-0.001,0.045,-0.687 (active),–,-0.002,0.082,-0.012,-0.02,0.156,–,–,–,–,–,-0.029
GPLD1 (UniProt P80108),–,–,–,–,–,–,–,–,–,-0.058,-0.187,–,–,–,–,–,–,–,–,–
HYDIN (UniProt Q4G0P3),-0.076,0.017,-0.022,0.005,–,0.036,-0.054,0.022,–,-0.05,–,–,–,–,1.34 (active),0.712,0.148,-0.071,-0.107,–
HSPA8 (UniProt E9PN89),-0.051,-0.083,–,–,-0.095,–,-0.045,-0.043,0.081,0.017,0.093,0.02,-0.004,0.007,0.082,-0.055,0.034,-0.215,0.231,-0.036
GORASP1 (UniProt Q9BQQ3),0.137,-0.02,-0.026,0.05,–,-0.057,0.049,0.018,–,0.027,-0.061,-0.081,-0.019,0.019,0.01,-0.023,-0.01,-0.011,-0.034,0.038
HOMER3 (UniProt Q9NSC5),-0.01,0.048,–,–,-0.078,–,–,–,-0.095,–,-0.028,–,–,–,–,–,–,–,–,–
HMGN5 (UniProt Q5JSK9),-0.007,-0.005,–,–,-0.128,–,0.008,-0.076,0.051,–,–,–,–,–,–,–,–,–,–,-0.094
HNRNPD (UniProt D6RF44),–,–,–,–,–,–,–,–,–,–,-0.334,–,–,–,–,–,–,–,–,0.111
H3-3A (UniProt P84243),-0.047,-0.086,0.001,-0.033,-0.055,0.056,-0.053,-0.315 (active),0.042,–,-0.034,0.038,0.048,0.013,–,–,–,–,–,–
ITM2B (UniProt Q9Y287),–,–,0.225,-0.202,0.026,0.052,–,–,-0.04,-0.011,0.019,-0.039,0.02,-0.044,0.005,0.023,0.131,-0.106,-0.088,0.051
IPP (UniProt Q9Y573),0.042,-0.044,-0.192,-0.181,–,-0.105,0.179,0.041,–,-0.006,–,-0.04,-0.017,-0.073,0.025,-0.035,0.14,-0.056,0.088,–
"HNRNPL, A0A3B3ITJ4",0.033,-0.104,–,–,-0.086,–,–,–,0.033,–,–,–,–,–,–,–,–,–,–,–
